High-throughput results: PubChem, National Center for Advancing Translational Sciences (NCATS)
D1 PAM – potentiators of human D1 dopamine receptor. HEK293 TREx D1 cells, calcium flux, dopamine EC20 potentiation. 360,000 tested, 0.036% active. P21728. potentiation, % at 10 µM; in the data active means potentiation above about 30%
DRD3 antagonist – blocks the human D3 dopamine receptor; 360,000 tested, 2.5% active; max response, negative = inhibition, %; P35462; D3R cells, DiscoveRx beta-arrestin luminescence, antagonist mode; stronger effect = lower value; in the data active means max response below about -50%; inconclusive means no clear call, values can overlap the other calls
Target sequence (P35462 whole entry, looked up): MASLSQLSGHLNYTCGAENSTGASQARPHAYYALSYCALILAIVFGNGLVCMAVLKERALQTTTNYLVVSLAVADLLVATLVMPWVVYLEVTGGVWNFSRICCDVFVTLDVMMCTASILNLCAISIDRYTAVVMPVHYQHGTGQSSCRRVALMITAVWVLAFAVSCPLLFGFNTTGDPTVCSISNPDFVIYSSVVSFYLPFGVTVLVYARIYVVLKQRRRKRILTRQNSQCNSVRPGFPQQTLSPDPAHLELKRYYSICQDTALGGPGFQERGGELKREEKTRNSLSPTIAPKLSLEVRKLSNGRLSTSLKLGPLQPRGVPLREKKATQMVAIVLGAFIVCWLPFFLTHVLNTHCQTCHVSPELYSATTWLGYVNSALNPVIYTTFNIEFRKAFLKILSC
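Cells plated overnight at 1500 cells/well, then exposed to library compounds with dopamine controls for 90 minutes at 37 degrees C. DiscoveRx reagent added for 30–60 minutes at room temperature; luminescence read, quantitative HTS format.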
DRD3 agonist – agonists of human D3 dopamine receptor. 410,000 tested, 0.58% active. D3R DiscoveRx beta-arrestin cells, luminescence, 90 min. P35462. max activation, %; in the data active means max activation above about 30%
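Cells at 1500/well, incubated overnight, then treated with pinned compounds (dopamine as control) for 90 min at 37 degrees C. DiscoveRx reagent added for 30 - 60 minutes at room temperature; luminescence read.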
D1 agonist – human D1 receptor agonism | activation, % at 2 µM | P21728 | 360,000 tested, 1% active | HEK293 T-REx D1 cells, calcium flux, agonist mode; in the data active means activation above about 30%
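Inducible HEK293 T-REx D1 cells, force-coupled to calcium signalling, were plated at 4000 cells/well with tetracycline and held overnight at 30 C. After no-wash calcium dye loading, compound-evoked calcium rise over 180 s flagged agonists.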
D1 antag – antagonists of human D1 dopamine receptor | 360,000 tested, 3.2% active | activity change, negative = inhibition, % at 10 µM | HEK293 TREx D1 cells, calcium flux, dopamine EC80; stronger effect = lower value | P21728; in the data active means activity change below about -30%
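Allosteric or orthosteric antagonism assessed as attenuation of the calcium response to EC80 dopamine, added 180 s after compound, in induced HEK293 Trex D1 cells loaded with no-wash calcium dye.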
Each line names hits and unclear results; the compound was inactive in the other large screens. Only some compounds are listed: those with a hit (about 6% of all), similar ones and a draw of the others.

Cc1ccc(-c2csc(C3C(N)=NC(S)=C(C#N)C34CCCCC4)n2)cc1 (centres undefined)	DRD3 antagonist -71.8
N#CC1=C(N)NC(SCc2ccc(F)cc2)=C(C#N)C12CCCCC2	D1 antag -31
O=[N+]([O-])c1ccccc1/C=C/CN1CCCCC1CO (centres undefined)	D1 antag -34
Cc1cccc(C)c1-n1nnnc1C(c1ccccc1)N1CCN(C/C=C/c2ccccc2)CC1 (centres undefined)	DRD3 antagonist -132.7 (no result: D1 PAM, D1 agonist, D1 antag)
O=C(COc1ccc(Cl)cc1)NCc1nnc(SCC(=O)NC2CCCCC2)o1	D1 antag -33
CN1CCN(c2ccc(NC(=O)c3ccc(Cl)cc3Cl)cc2)CC1	D1 antag -43.5
CCC1Oc2ccccc2N(CC(=O)NCCCN2CCN(c3ccc(OC)cc3)CC2)C1=O (centres undefined)	D1 antag -90
CCC(=O)N1CCN(c2ccc(NC(=O)c3ccc(C#N)cc3F)cc2Cl)CC1	none
CCOc1ccc(C(=O)c2cn(Cc3ccc(Cl)cc3)c3cc(OC)c(OC)cc3c2=O)cc1	none (no result: DRD3 antagonist)
C/C=C(\C)CN1CCN(c2ccccc2)CC1	DRD3 antagonist -71.2
COC(=O)c1ccc(NC(=O)CN2C(=O)CC(c3ccccc3)Sc3ccccc32)cc1 (centres undefined)	none (no result: DRD3 antagonist)
Cc1ccc(-c2onc(C)c2C)cc1S(=O)(=O)Nc1cccc(Cl)c1C	D1 antag -39 (no result: DRD3 antagonist)
O=C(N/N=C(\c1ccccc1)c1cccnc1)c1cccc(F)c1	DRD3 antagonist -75.1, D1 antag -41.1
CCCN(CC1CC1)C(=O)COC(=O)c1[nH]c(C)c(C(=O)OCC)c1C	D1 agonist 30
CCOC(=O)c1c(NC(=O)COc2ncnc3sccc23)sc2c1CCC2	DRD3 agonist 35
O=C(CCc1ccccc1)c1ccc2c(c1)OCCCO2	none
CC1CN(S(=O)(=O)Cc2ccccc2)CC(C)O1 (centres undefined)	none
Cc1cccc(N2CCN(C(=O)c3cc4c(=O)n(C)c5ccccc5c4n3C)CC2)c1C	none
O=C(NCc1cccs1)c1cccc(N2CCCC2=O)c1	none
CC1CCCN(CCCNC(=O)c2ccc3c(c2)N(Cc2ccc(Cl)cc2)C(=O)c2ccccc2S3(=O)=O)C1 (centres undefined)	D1 agonist 60.2, D1 antag -34.6 (no result: DRD3 antagonist)
O=C(CNC(=O)c1ccccc1)N[C@H](C(=O)Nc1cc(C(F)(F)F)ccc1Cl)c1ccccc1	none (no result: DRD3 antagonist, DRD3 agonist)
COc1ccc(C(=O)N2CC(=O)Nc3ccc(C)cc3C2c2ccc(F)cc2)c(OC)c1 (centres undefined)	none (no result: DRD3 antagonist)
O=C1COc2ccc(S(=O)(=O)Nc3ccc4c(c3)OCO4)cc2N1	D1 antag -32
Cc1cc(N2CCN(c3ccccc3)CC2)nc(-n2nc(C)cc2C)n1	DRD3 antagonist -86
CCN1CCN(C(=S)Nc2cccc(Cl)c2)CC1	none (no result: D1 antag)
COc1cc(OC)c(Nc2ncnc3onc(-c4cccc(Cl)c4)c23)cc1Cl	none (no result: DRD3 antagonist)
Cc1ccc2oc(=O)c3cnn(CC(=O)NCCC(C)C)c3c2c1	D1 antag -37
CCc1cc2c(=O)[nH]c(-c3ccccn3)nc2s1	DRD3 antagonist -68
COc1ccc(C(CNC(=O)COc2ccc(C)c(C)c2)N2CCCCC2)cc1 (centres undefined)	DRD3 antagonist -100.0
Cc1ccc(NCc2ccccc2O)cc1	none
CCCc1cc(NCCCCO)n2c(nc3ccccc32)c1C#N	D1 antag -36
CCCCN(CC)CCCNC(=O)c1ccc2c(c1)N(Cc1ccc(C)cc1)C(=O)c1ccccc1S2	D1 agonist 51, D1 antag -33 (no result: DRD3 antagonist)
Cc1ccc2c(c1)C(=O)CC1(CCCC1)O2	none
Cc1ccc(CN2CCC(c3cc(-c4cccs4)n[nH]3)CC2)cc1	DRD3 antagonist -77.6
CCC(CC)NC(=O)COC(=O)CCC(=O)c1ccc(Cl)cc1	DRD3 agonist 41
CSc1ccc(CN2CCC(Cc3ccccc3)CC2)cc1	DRD3 antagonist -56
CN1c2ccccc2-c2nc(SCC(=O)Nc3ccccc3C(F)(F)F)ncc2S1(=O)=O	none (no result: DRD3 antagonist)
CCCCNC(=O)C1CCCN(S(=O)(=O)CCC)C1 (centres undefined)	D1 antag -32 (no result: DRD3 antagonist)
COc1ccc(NC(=O)N2CCC(CN3CCCC3)CC2)c(OC)c1	none (no result: DRD3 antagonist)
COc1cc(N)c(Cl)cc1C(=O)NC1CCN(CCCOc2ccc(F)cc2)CC1OC (centres undefined)	none (no result: D1 PAM, DRD3 antagonist, D1 agonist, D1 antag)
Cc1ccccc1CCN1CCCC(CN(C)CC(C)(C)C)C1 (centres undefined)	D1 antag -54
Cn1c(=O)[nH]c(=O)c2c1nc(N1CCNCC1)n2Cc1ccccc1	none
O=C(C1=C[C@@H](c2csc3ccccc23)C[C@@H](OCc2ccc(CO)cc2)O1)N1CCN(Cc2ccccc2)CC1	DRD3 antagonist -52.6
COc1cc(NS(=O)(=O)c2ccc(N)cc2)nc(C)n1	none (no result: D1 PAM, DRD3 antagonist, D1 agonist, D1 antag)
COc1ccc2c(c1)CCC/C2=N/OC(=O)c1ccccc1OC	D1 antag -33
CCN1CCN(S(=O)(=O)c2ccc(Cl)c(C(=O)N(CC)Cc3ccccc3)c2)CC1	none
Cc1ccc(CNC(=O)Cn2c(=O)n(-c3ccc(C)cc3)c(=O)c3c2c2cc(C)ccc2n3C)cc1	none (no result: DRD3 antagonist)
FC(F)(F)c1ccccc1Cc1c(-c2ccc(Cl)cc2)nc2ccc(Br)cn12	DRD3 antagonist -54.2 (no result: D1 PAM, D1 agonist, D1 antag)
CCN1C(=O)[C@H]2[C@@H](c3ccc(-c4ccc(C(C)=O)cc4)cc3)N[C@@](Cc3ccccc3)(C(=O)OC)[C@H]2C1=O	none
COc1cccc(CN2C(=O)c3ccccc3Sc3ccc(C(=O)NCCc4ccc(C)cc4)cc32)c1	none (no result: DRD3 antagonist)
COc1ccc(-c2cc(C(F)F)nc(-n3nc(C)cc3C)n2)cc1	D1 antag -60
CC(C)Cn1c(N)c(C(=O)COC(=O)Cc2cccs2)c(=O)n(C)c1=O	none
O=C(O)c1cc(=O)cc(C(=O)O)[nH]1	DRD3 antagonist -82
CC(=O)[C@@]1(O)CC[C@H]2[C@@H]3C=C(Cl)C4=CC(=O)CC[C@]4(C)[C@H]3CC[C@@]21C	none (no result: D1 PAM, DRD3 antagonist, D1 agonist, D1 antag)
Cc1ccccc1OC(=O)CSc1nnc(-c2cccs2)o1	none (no result: DRD3 antagonist)
O=[N+]([O-])c1cccc(COc2cccc(CN3CCOCC3)c2)c1	DRD3 antagonist -64.6 (no result: D1 PAM, D1 agonist, D1 antag)
COc1ccccc1N1CCN(S(=O)(=O)c2cccs2)CC1	none (no result: D1 antag)
COc1ccc(OC)c(NC(=O)c2c(C)oc3ncnc(N4CCOCC4)c23)c1	none (no result: DRD3 antagonist)
CC1CCC(NC(=O)Cn2c(=O)oc3ccccc32)CC1 (centres undefined)	DRD3 antagonist -51
COc1ccc(CNC(=S)NNC(=O)c2cc3ccccc3o2)cc1	none
Cn1nc(C(F)(F)F)c2cc(C(=O)Nc3ccc(C(F)(F)F)cc3)sc21	D1 antag -45
O=C1CC(=C(c2ccccc2)c2ccccc2)C(=O)N1CCCN1CCN(c2cccc(Cl)c2)CC1	DRD3 antagonist inconclusive
CCOc1ccc(CN2C(=O)CCC2(C)C(=O)NCc2cccnc2)cc1 (centres undefined)	D1 antag -30
Cc1csc2nc(-c3cccc(NC(=O)c4c(F)cccc4F)c3)cn12	none (no result: DRD3 antagonist)
